# About 83,000 compounds went through this panel and 20% of them were active in at least one assay; those are over-represented in the sample as a whole.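 The test compound was applied at a single concentration to cells in 96-well plates for 48 hours, and percent growth was recorded.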 Values without a mark were called inactive. Activity calls are given as the source filed them. Rule for the calls: active = growth percent below 10; inactive = the rest.
# System: HL-60(TB) leukemia
# Test: NCI-60 one-dose screen, 48 h (100 = growth as untreated, 0 = no growth, -100 = all killed)
# Settings: 10 µM unless noted
row,SMILES,growth
1,O=C(CS)OCC(COC(=O)CS)(COC(=O)CS)COC(=O)CS,67.2%
2,Cc1cc2c(cc1C)N(C(=O)CCl)CCN2C(=O)CCl,-41.3% (active)
3,CC/C(=C(/c1ccc(Cl)cc1)c1ccc(OCCN2CCCCCC2)cc1)c1ccccc1,49.9%
4,Cc1cc(NC(=O)C2c3ccccc3C(=O)N(CC(C)C)C2c2cccs2)no1 (stereo not given),0.0249% (active)
5,COc1ccc(C2=Nc3c(C)nn(-c4ccccc4)c3NC(c3ccc(Oc4ccnc5cc(Cl)ccc45)c(OC)c3)C2)cc1 (stereo not given),90.8%
6,O=C(CCc1nc2sc3c(c2c(=O)[nH]1)CCC3)NCc1cn(-c2ccccc2)nc1-c1ccccc1,98.7%
7,COc1ccc(-c2nn3c(-c4cc(F)c(Cl)cc4Cl)nnc3s2)cc1,-1.09% (active)
8,CN(C)c1ccc(Nc2c3ccccc3nc3ccccc23)cc1,-2.21% (active)
9,CC(C)CCSc1nc(N)nc2nc[nH]c12,76.7%
10,COc1ccc(-c2nc(N/N=C/c3cccc(Br)c3)nc(N3CCOCC3)c2C#N)cc1,10.7%
11,COc1ccc(-c2cc(NC(=O)Nc3ccc4ncsc4c3)no2)cc1,90.8%
12,O=C1c2cc3c(cc2-c2c1c1ccc(Cl)cc1c(=O)n2C[C@H](O)CO)OCO3,-14.9% (active)
13,COc1ccc(S(=O)(=O)Oc2ccc(-c3sc4cc(OS(=O)(=O)c5ccc(OC)cc5)ccc4c3C(=O)c3ccc(OCCN4CCCCC4)cc3)cc2)cc1,91.1%
14,COc1cc(Nc2cc(C)nc(N3CCN(c4ccnc5cc(Cl)ccc45)CC3)n2)cc(OC)c1,-6.44% (active)
15,COc1ccc(C(=O)c2cc(OC)c(OC)c(OC)c2)cc1/C=C/C(=O)c1ccc(F)cc1,93.2%
16,COc1ccc(C2CC(=O)c3c(O)c(OC)c(OC)c(OC)c3O2)cc1O (stereo not given),-4.32% (active)
17,CCSc1ncc(Br)c(Sc2nc(N)nc3nc[nH]c23)n1,87.8%
18,CCCCC1Nc2nc(SC)n(C)c(=O)c2CN(Cc2ccccc2)C1=O (stereo not given),111%
19,Oc1cccc2ccc(N/N=C/c3cc(CN4CCOCC4)c(O)c4ncccc34)nc12,0.899% (active)
20,CC(C)C1C2=C(NCCN1C(=O)c1ccncc1)C(C)(C)N(Cc1ccccc1)C2=O (stereo not given),87.3%

row,SMILES,growth
1,CC(C)(C)c1cc(C(=O)Nc2ccccc2C(=O)NCCN)cc(C(C)(C)C)c1,-51.8% (active)
2,CN1CCN(Cn2nc(-c3cc(Cl)cc(Cl)c3Cl)oc2=S)CC1,82%
3,COCCOCCOCc1n(Cc2ccc3ccccc3n2)c2ccccc2[n+]1Cc1ccc2ccccc2c1,-68% (active)
4,Oc1ccc(N=Nc2nccs2)c(O)c1,5.98% (active)
5,COc1ccc(NC(=O)[C@@H]2C[C@H]2c2ccccc2)c(C(N)=O)c1,93.9%
6,CCCCCCCCCCCCCCCCCC1=NC(C)(CO)CO1 (stereo not given),87.2%
7,Oc1cccc(-c2nc(N3CCOCC3)c3c4c(sc3n2)CCCC4)c1,74.7%
8,CC(CN1CCN(C)CC1)CN1c2ccccc2Sc2ccc(C(F)(F)F)cc21 (stereo not given),40.4%
9,C#CCOc1cccc(-c2ncnc3cc(NC(=O)C=C)ccc23)c1,16.9%
10,Cc1cc(NC(=O)COC(=O)c2sc3cc(F)ccc3c2Cl)no1,107%
11,COC(=O)[C@]12CC[C@@H](C)[C@H](C)[C@@H]1C1=CC[C@@H]3[C@@]4(C)C(C=O)=C[C@@](C)(COC(=O)/C=C/c5ccccc5)[C@@H]4[C@H](O)C[C@@]3(C)[C@]1(C)CC2,-13% (active)
12,CN1c2ccccc2S(=O)(=O)n2c(SCC(=O)Nc3nc4ccc(F)cc4s3)nnc21,105%
13,COc1cc2nc3cc([N+](=O)[O-])ccc3c(NCCNCC(C)O)c2cc1OC (stereo not given),-16.8% (active)
14,CS(=O)(=O)c1nccc(-c2c(-c3ccc(OCCc4ccccc4)cc3)nc3sccn23)n1,89.5%
15,O=S1(=O)C=C(c2ccccc2)C(c2ccccc2)=C1,-16.3% (active)
16,CCOC(=O)C#Cc1c(C(=O)OCC)nnn1[C@@H]1O[C@H](COC)[C@@H](OC)[C@H]1OC,47.5%
17,O=C(Oc1ccc[nH]c1=O)c1cc([N+](=O)[O-])cc([N+](=O)[O-])c1,75.7%
18,O=C(NCc1cn(Cc2cccc(Oc3ccccc3)c2)nn1)c1cccnc1NCc1ccc(Cl)cc1,3.88% (active)
19,CN1CCN(CC(=O)N(C)c2ccc(N=C(c3ccccc3)c3c(O)[nH]c4ccc([N+](=O)[O-])cc34)cc2)CC1,53.5%
20,CC(C)CCN(CCCNc1c2c(nc3cc(Cl)ccc13)CCCC2)CCC(C)C,70.4%
